Screens as filed in PubChem.
SMN2 splice enh: increases expression of the SMN2 splice variant; HEK293 SMN2-luciferase splicing reporter, luminescence, 30-36 h; Potency, µM (titrated, usually from 46.1 µM), without a hit: at the highest dose activity change, positive = activation, actives largely listed as activators; hit rate 2.8% among 210,000; note: % of control where 0% means no effect; nearly all actives have a fitted effect of over 55% in size
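HEK293 cells carry an SMN2 minigene-luciferase reporter in which exon 7 inclusion puts luciferase in frame. Cells were seeded at 2000 cells/well, attached for 10-12 hours, then exposed to compounds for 30-36 hours at 37C before ONE-Glo luminescence.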
NPC1 prom act: activates the NPC1 promoter | Huh7 NPC1 promoter luciferase reporter, 24 h | Potency, µM (titrated, usually from 9.22 µM), inactives show top-dose activation, hits mostly activators | hit rate 2.4% among 320,000 | AID 485313; note: % of control where 0% means no effect; nearly all actives have a fitted effect of over 60% in size
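Luminescence from an NPC1 promoter-driven luciferase reporter in stably transfected Huh7 cells was measured after 24 h compound treatment at 37 °C, followed by 10 min ambient incubation with luciferase detection reagent.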
Rab9 promoter act: Rab9 promoter activation; Huh7 Rab9 promoter-luciferase reporter, luminescence, 24 h; Potency, µM (top dose mostly 9.22 µM), for inactives: top-dose activation, negative = inhibition, usual class: activators; hit rate 2.8% among 320,000; note: % of control where 0% means no effect; nearly all actives have a fitted effect of over 60% in size
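Huh7 reporter line, Rab9 promoter upstream of luciferase. Compound exposure 24 h at 37 °C in reduced-serum medium with 10% FBS. Read-out: luminescence.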
FLuc modulator: inhibits or activates purified firefly luciferase, miR-21 counter-screen; P08659; hit rate 6.9% among 360,000; AID 588342; purified FLuc, Km substrates, luminescence inhibition; Potency, µM (top dose mostly 57.5 µM), inactives show top-dose activity change, negative = inhibition, actives largely listed as inhibitors;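 note: plate controls were vehicle for no effect and reference inhibitor for full effect; nearly all actives have a fitted effect of over 55% in size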
Target sequence (P08659 whole entry, looked up): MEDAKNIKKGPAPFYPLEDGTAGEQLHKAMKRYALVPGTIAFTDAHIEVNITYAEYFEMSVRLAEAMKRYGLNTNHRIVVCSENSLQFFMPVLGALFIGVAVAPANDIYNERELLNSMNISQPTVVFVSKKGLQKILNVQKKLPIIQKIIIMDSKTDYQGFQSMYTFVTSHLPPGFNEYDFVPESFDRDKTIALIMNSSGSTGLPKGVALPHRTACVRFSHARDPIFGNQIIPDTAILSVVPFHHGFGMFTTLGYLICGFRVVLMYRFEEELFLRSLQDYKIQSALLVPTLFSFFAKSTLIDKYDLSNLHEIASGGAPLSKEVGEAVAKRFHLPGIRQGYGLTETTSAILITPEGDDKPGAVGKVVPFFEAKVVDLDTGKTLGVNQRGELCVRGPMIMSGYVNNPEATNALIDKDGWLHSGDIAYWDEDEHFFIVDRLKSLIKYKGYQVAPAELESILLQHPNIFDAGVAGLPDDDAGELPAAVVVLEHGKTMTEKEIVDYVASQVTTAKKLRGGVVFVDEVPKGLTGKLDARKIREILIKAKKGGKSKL
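Purified P. pyralis luciferase, 10 nM final, with Km-level 10 uM D-luciferin and 10 uM ATP in 50 mM Tris acetate pH 7.5, 10 mM Mg acetate, 0.01% Tween-20, 0.05% BSA; 6-point qHTS titration about 60 µM downward; luminescence read.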
KinaseGlo FLuc: blocks Kinase-Glo luciferase, a counter-screen artifact; Potency, µM (titrated, usually from 38.3 µM), for inactives: at the highest dose activity change, negative = inhibition, actives largely listed as inhibitors; Kinase-Glo luciferase, ATP luminescence, 8 min; AID 1379; hit rate 0.28% among 200,000; Q27757; note: % is set by controls: 0 for no effect and ±100 for the full control effect; nearly all actives have a fitted effect of over 60% in size
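Light output from Kinase-Glo luciferase with luciferin and 10 uM ATP in 50 mM imidazole pH 7.2, KCl, MgCl2, Tween 20, BSA; compound pin-delivered, 8-min ambient incubation, then luminescence read.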
Active calls of the source: *; [ ] = another dose, or the depositor's remark. Hits are enriched below; roughly 7.3% of the tested compounds scored in any of these assays. Calls come from the whole dose curve; as a rule, active = well fitted curve in the direction sought with a large enough effect; inconclusive = small, poorly fitted or top-dose-only effect, or another doubt; inactive = no such curve, though single readings can be large; an effect the other way counts as inactive or inconclusive. Potency is the fitted concentration of half-maximal effect.

Screening CC1CN(C(=O)Nc2ccc3c(c2)OCO3)CC(C)O1 (centres undefined) returned SMN2 splice enh 25.0%, NPC1 prom act 26.6%, Rab9 promoter act 26.5%, FLuc modulator 16.9µM* and KinaseGlo FLuc -3.9%.
Cn1cc(Cl)c(C(=O)Nc2nc3ccc([N+](=O)[O-])cc3s2)n1 was read as NPC1 prom act inconclusive, Rab9 promoter act inconclusive, FLuc modulator 1.2µM* and KinaseGlo FLuc -2.9%.
Screening N#C/C(=C\c1ccccc1)C(=O)Nc1ccccn1 returned NPC1 prom act 0.2%, Rab9 promoter act 5.2% and FLuc modulator 15.1µM*.
Screening Cc1ccc2nc(-c3ccc(O)c(O)c3)cn2c1 returned NPC1 prom act inconclusive, Rab9 promoter act 7.6% and FLuc modulator 3.38µM*.
Cc1ccc(-n2c(=O)c3c4c(sc3n(CC(=O)Nc3ccccc3C)c2=O)CCCCC4)cc1C was read as SMN2 splice enh 12.2% and FLuc modulator -5.1%.
O=C(OCc1ccc(COC(=O)c2ccc(O)cc2)cc1)c1ccc(O)cc1 was read as NPC1 prom act 3.2%, Rab9 promoter act -5.8%[1.84 µM] and FLuc modulator -5.5%.
Screening O=C(O)/C=C\c1ccccc1Oc1cccc(Cl)c1 returned SMN2 splice enh -2.5%, NPC1 prom act -10.5%, Rab9 promoter act 6.8%, FLuc modulator inconclusive and KinaseGlo FLuc -0.7%.
For O=c1[nH]c(Nc2nc3ccccc3o2)nc2c1CCCC2 the results were SMN2 splice enh 3.55µM*, NPC1 prom act 0.316µM*, Rab9 promoter act 0.316µM*, FLuc modulator 1.51µM* and KinaseGlo FLuc 2.3%.
`O=C(COc1ccccc1)Nc1nnc(-c2ccccc2)o1` gave SMN2 splice enh -0.9%, NPC1 prom act 0.6%, Rab9 promoter act 2.6%, FLuc modulator 0.0% and KinaseGlo FLuc -1.5%.
`C=CCN1C=CC(=C/C=C(/C#N)C(=O)OCC)C=C1` gave SMN2 splice enh 1.41µM*, NPC1 prom act 2.51µM*, Rab9 promoter act 2µM*, FLuc modulator 2.39µM* and KinaseGlo FLuc -4.5%.
`Cc1cc2ccccc2n1CCNC(=O)c1ccccc1F` gave SMN2 splice enh inconclusive and FLuc modulator -12.9%.
`COc1ccc(/C=C(\C#N)c2cc(OC)c(OC)cc2[N+](=O)[O-])cc1` gave NPC1 prom act 2.3%, Rab9 promoter act -5.1% and FLuc modulator 9.53µM*.
`c1cncc(CNCc2cccnc2)c1` gave SMN2 splice enh -5.3%[9.22 µM] and KinaseGlo FLuc -4.5%[7.66 µM].
For O=C(O)Cc1sc(-c2ccccc2)nc1-c1ccccc1 the results were SMN2 splice enh -1.5%, NPC1 prom act 2.0%, Rab9 promoter act 2.3%, FLuc modulator inconclusive and KinaseGlo FLuc 2.3%.
`COC(=O)C1=C(C(=O)OC)[C@@H]2Nc3ccccc3[C@@]23C[C@@H](C(=O)OC)N(S(=O)(=O)c2ccc(C)cc2)C3=N1` gave SMN2 splice enh -5.2%[9.22 µM] and KinaseGlo FLuc -3.5%[7.66 µM].
Cc1cccc(N/N=C/c2ccc(C)s2)c1 was read as NPC1 prom act inconclusive, Rab9 promoter act inconclusive and FLuc modulator 12µM*.
For Cc1cc2nc(-c3ccc(Cl)cc3)cc(C(F)(F)F)n2n1 the results were FLuc modulator -1.2%.
`Cc1c(/C(O)=C2/C(=O)C(=O)N(CCN3CCOCC3)C2c2cccs2)cnn1-c1ccccc1` (centres undefined) gave SMN2 splice enh inconclusive, NPC1 prom act 4.47µM*, Rab9 promoter act 1.26µM*, FLuc modulator 9.53µM* and KinaseGlo FLuc -3.2%.
CCOc1ccccc1NC(=O)Nc1ccc2nc(N3CCN(C)CC3)cc(C)c2c1 was read as FLuc modulator 5.36µM*.
For CSc1ccc(CCNC(=O)c2cc3cc4cc(C)ccc4nc3s2)cc1 the results were FLuc modulator 6.0%.
For CNC(=O)c1nn(-c2ccc(Cl)cc2)ccc1=O the results were SMN2 splice enh -3.1%, NPC1 prom act -0.9%, Rab9 promoter act 4.3%, FLuc modulator -0.4% and KinaseGlo FLuc 3.0%.
For O=[N+]([O-])c1cc(/C=N\Nc2nc(-c3ccccc3)cs2)ccc1O the results were SMN2 splice enh -10.4%, NPC1 prom act -0.7%, Rab9 promoter act -1.9%, FLuc modulator inconclusive and KinaseGlo FLuc -4.9%.
For Cc1ccc(/C=N/N=C/c2ccc(C)s2)s1 the results were SMN2 splice enh 7.08µM*, NPC1 prom act 1.58µM*, Rab9 promoter act 2.24µM*, FLuc modulator 0.675µM* and KinaseGlo FLuc 0.3%.
For CCCCOc1ccc(N=Cc2ccc[nH]2)cc1 the results were NPC1 prom act 1.2%, Rab9 promoter act 15.8% and FLuc modulator 3.79µM*.
Screening Cc1ccccc1-c1noc(-c2ccccc2C(=O)NCC2CCCO2)n1 (centres undefined) returned NPC1 prom act 1.4%, Rab9 promoter act -1.3% and FLuc modulator 15.1µM*.
COc1cc(C2C(=O)c3ccccc3C2=O)ccc1O was read as NPC1 prom act -0.2%, Rab9 promoter act -0.1% and FLuc modulator 23.9µM*.
For Cc1ccc(NC(=O)Nc2ccc3c(c2)OCO3)cc1F the results were NPC1 prom act 1.12µM*, Rab9 promoter act 1.26µM* and FLuc modulator 0.601µM*.
CC(=O)Nc1nonc1-c1nnc(SCC(=O)Nc2ccc(F)cc2F)n1-c1ccccc1 was read as FLuc modulator -2.4%.
For CCC(=O)N1c2ccccc2CC1C(=O)NCCc1cc(OC)c(OC)c(OC)c1 (centres undefined) the results were FLuc modulator -4.2%.
COc1ccccc1OCCSc1nc2ccccc2n1CC(N)=O was read as NPC1 prom act -2.6%, Rab9 promoter act 4.6% and FLuc modulator 15.1µM*.
`O=C(CCl)Nc1ccc2c(c1)OCO2` gave SMN2 splice enh -59.0%, NPC1 prom act -9.5%, Rab9 promoter act -9.5%, FLuc modulator -7.4% and KinaseGlo FLuc -0.4%.
COc1ccc(/C=C2\S/C(=N/S(=O)(=O)c3cccs3)NC2=O)cc1 was read as SMN2 splice enh 8.6%, NPC1 prom act -4.1%, Rab9 promoter act -0.6%, FLuc modulator 19µM* and KinaseGlo FLuc 2.3%.
Screening COc1ccccc1NC(=O)N1CCOc2ccccc21 returned FLuc modulator -20.1%.
For C(=N\Nc1ccc2ccccc2n1)/c1ccc2c(c1)OCCO2 the results were SMN2 splice enh -77.2%, NPC1 prom act -22.9%, Rab9 promoter act -20.0%, FLuc modulator 0.0675µM* and KinaseGlo FLuc inconclusive.
COCc1ccc(C(=O)Nc2ccc(C(=O)O)cc2)o1 was read as NPC1 prom act 24.7%, Rab9 promoter act 29.5% and FLuc modulator inconclusive.
Screening O=C(OCC(=O)N1CCCCCC1)c1cccs1 returned SMN2 splice enh inconclusive, NPC1 prom act inconclusive, Rab9 promoter act inconclusive, FLuc modulator 13.5µM* and KinaseGlo FLuc -9.3%.
